An excerpt weighted towards active compounds, which were near 3.8% of everything screened.
VDR inhibitor – blocks the human vitamin D receptor | P11473 | 0.93% of 400,000 active | VDR-SRC2-3 peptide fluorescence polarization, 2 h | Potency, µM, inactives show max response, negative = inhibition, usual class: inhibitors | AID 504847
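Two reagent solutions held at 4 deg C in the dark were dispensed, compounds pinned at 23 nl, and the mixture incubated 2 h at room temperature. Read-out: fluorescence polarization of VDR–SRC2-3 peptide binding.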
TrxR1 inh – inhibitors of rat thioredoxin reductase 1; O89049; recombinant rTrxR1, NADPH fluorescence consumption, selenite substrate; Potency, µM (series often up to 114 µM), without a hit: at the top dose activity change, negative = inhibition, usual class: inhibitors; 1% of 390,000 active; AID 588453; also: nearly all actives have a fitted effect of over 65% in size
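Rat TrxR1 (90 nM in the dispensed reagent) was pre-reduced with 400 uM NADPH for 5 min at room temperature, then incubated with compound for 15 min. After 400 uM selenite was added, NADPH fluorescence (Ex 340/Em 450 nm) was followed for 8 min.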
GLS inh – glutaminase GLS (human) inhibition; O94925; GLS enzymatic activity, qHTS titration; Potency, µM (top dose mostly 45.5 µM), inactives show at the top dose activity change, negative = inhibition, usual class: inhibitors; 0.21% of 410,000 active
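Enzyme dispensed in phosphate buffer (45 mM, pH 8.2, 0.02% Tween-20), compounds pinned in, then 1 mM L-glutamine solution and the glutamate oxidase–HRP–Amplex Red mix added; fluorescence read immediately and again after 30 min at room temperature.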
KAT2A inh – blocks human GCN5L2 histone acetyltransferase; Q92830; GCN5L2 HAT assay, ThioGlo1 CoA-SH fluorescence; Potency, µM (doses to about 58.9 µM), without a hit: at the top dose activity change, negative = inhibition, usual class: inhibitors; 0.21% of 390,000 active
Target sequence (Q92830 whole entry, looked up): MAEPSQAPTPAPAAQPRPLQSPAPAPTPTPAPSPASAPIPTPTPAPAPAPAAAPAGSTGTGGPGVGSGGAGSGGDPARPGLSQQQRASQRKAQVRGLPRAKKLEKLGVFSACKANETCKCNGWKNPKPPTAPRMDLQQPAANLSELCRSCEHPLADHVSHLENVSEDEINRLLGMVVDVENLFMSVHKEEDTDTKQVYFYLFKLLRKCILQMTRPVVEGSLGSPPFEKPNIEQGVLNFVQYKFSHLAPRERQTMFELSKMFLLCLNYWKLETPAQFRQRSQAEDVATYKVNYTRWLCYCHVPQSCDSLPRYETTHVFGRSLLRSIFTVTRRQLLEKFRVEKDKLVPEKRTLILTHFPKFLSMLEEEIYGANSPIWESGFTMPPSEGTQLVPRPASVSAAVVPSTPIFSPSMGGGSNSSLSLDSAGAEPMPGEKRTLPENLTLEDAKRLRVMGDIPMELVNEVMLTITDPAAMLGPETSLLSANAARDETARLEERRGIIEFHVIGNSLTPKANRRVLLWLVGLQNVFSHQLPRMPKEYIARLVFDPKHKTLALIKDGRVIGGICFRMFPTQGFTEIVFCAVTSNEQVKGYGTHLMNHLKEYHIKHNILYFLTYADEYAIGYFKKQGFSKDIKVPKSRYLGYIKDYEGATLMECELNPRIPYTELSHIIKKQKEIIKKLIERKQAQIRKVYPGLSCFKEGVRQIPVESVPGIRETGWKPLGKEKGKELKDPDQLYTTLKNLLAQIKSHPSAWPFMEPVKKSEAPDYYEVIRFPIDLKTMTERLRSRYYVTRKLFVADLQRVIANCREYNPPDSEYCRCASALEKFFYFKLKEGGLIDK
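Enzyme at 20nM final was mixed with library compounds for 15 min at room temperature. Peptide H3(1-25) at 75uM, acetyl-CoA at 70uM and ThioGlo1 at 50uM were then added. Plates were read immediately and after 20 min (Ex340nm/Em540nm).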
Sfp inh – Sfp phosphopantetheinyl transferase inhibition. AID 1490. 3.5% of 310,000 active. Biochemical Sfp PPTase activity, qHTS. Potency, µM, for inactives: largest response in the series, negative = inhibition, usual class: inhibitors;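 also: the enzyme is Sfp with the accession as filed and its product quenches rhodamine fluorescence; 0% = enzyme reaction without inhibitor and -100% = no enzyme wells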
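Step 1, compound plus 15 nM Sfp-PPTase, 15 min, room temperature. Step 2, add rhodamine-CoA (5 uM) and BHQ-2-YbbR (12.5 uM). Step 3, read 525/598 nm fluorescence at 0 and 30 min.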
TrxR1 substrate – substrates of rat thioredoxin reductase 1 | O89049 | purified TrxR1 substrate turnover, NADPH consumption readout | Potency, µM (doses to about 114 µM), for the others: at the top dose activity change, negative = substrate turnover | 0.01% of 390,000 active; also: nearly all actives have a fitted effect of over 50% in size
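Rat TrxR1, dispensed at 90 nM, was prereduced with 400 uM NADPH (final) for 5 min at ~22 deg C, then incubated with compound 15 min before 400 uM selenite. A first-read NADPH fluorescence drop versus no-compound background flagged substrates.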
* = called active by the depositor; i = inactive; ? = inconclusive; . = no result given; [ ] = remark or other dose. Calls follow the shape of the dose curve; as a rule, active = well fitted curve in the direction sought with a large enough effect; inconclusive = small, poorly fitted or top-dose-only effect, or another doubt; inactive = no such curve, though single readings can be large; an effect the other way counts as inactive or inconclusive. Unless noted, % is scaled to controls: 0 for no effect and ±100 for the full control effect; potency is read from the fitted curve at half-maximal effect.

SMILES	VDR inhibitor	TrxR1 inh	GLS inh	KAT2A inh	Sfp inh	TrxR1 substrate
Cc1ccc(-c2cc(C(=O)OCC(=O)N(C)C3CCS(=O)(=O)C3)c3ccccc3n2)o1 (stereo not drawn)	-19.9%	-55.1%	0.4%	?	20µM*	6.8%[57.1 µM]
CCc1ccc(-c2nc(CS(=O)CC(=O)O)c(C)o2)cc1 (stereo not drawn)	?	3.55µM*	16.1%	0.0%	?	-12.2%
CCOc1ccc(Cc2c(O)nc(SC)[nH]c2=O)cc1	.	.	11.7%	.	.	.
CCc1ccc(NCc2cc3cc4c(cc3n(CC(=O)Nc3ccc(Cl)cc3)c2=O)OCO4)cc1	5.4%	7.7%	12.6µM*	6.9%	.	11.9%
CC1(C)CC(=O)C(C=Nc2cccnc2/N=C/C2=C(O)CC(C)(C)CC2=O)=C(O)C1	1.0%	-5.1%	2.7%	-3.5%	19.8%	-4.9%
CCc1ccc(-c2csc3[n+]2CCN3C(C)=O)cc1	25.1µM*	36.3%	10.9%	-9.3%	39.8µM*	2.8%
CC1(C)Cc2c(cnn2-c2ccc(F)cc2)C(NC(=O)C2=NNC(=O)CC2)C1 (stereo not drawn)	?	6.6%	15.8µM*	-2.7%	18.0%	-3.7%
S=c1[nH]nc(-c2cccnc2)n1-c1ccccc1	-10.7%	-35.4%	7.7%	-1.6%	79.4µM*	-1.8%
COc1cc(OC)c2c(-c3cccc(/C=C/c4ccc(F)cc4)c3)cc(=O)oc2c1	-1.9%	-3.9%	-5.1%	-12.8%	-12.1%	6.8%
O=C(O)c1ccc(/C=N/NC(=S)NCCN2CCOCC2)cc1	0.0%	12.8%[57.1 µM]	1.9%	0.3%	50.1µM*	-0.5%[57.1 µM]
O=C(CCCN1CCOCC1)c1ccc2c(c1)OCCO2	-19.4%	8.1%	-3.2%	3.1%	7.0%	10.4%
CCCNC(=O)Cn1sc2nc(C)cc(C)c2c1=O	5.01µM*	-21.0%	35.1%	28.2µM*	1.78µM*	-7.1%
N#Cc1c(-c2ccc(Cl)cc2)cc(-c2ccccc2)nc1SCC(=O)O	?	0.5%	0.2%	-1.1%	-14.1%	6.1%
Clc1ccc(SCc2cn3ccsc3n2)cc1	14.2%	7.6%	1.7%	-2.2%	-4.1%	-6.7%
CCc1nnc(N/N=C/c2ccc(O)c(OC)c2)n1N	?	13.9%	32.8%	-5.3%	?	-10.5%
COc1ccccc1-c1coc2cc(O)ccc2c1=O	-1.4%	.	.	25.1µM*	3.7%	.
O=C(CNC1C(=O)Nc2ccccc21)Sc1ccccc1 (stereo not drawn)	-7.5%	9.1%	34.8%	-5.7%	-10.6%	3.3%
CC(=O)OCC(=O)N1N=C(c2ccc3ccccc3c2)CC1c1ccccc1 (stereo not drawn)	-5.9%	14.5%	-2.1%	-10.9%	25.1µM*	4.9%
COc1cccc(NC(=O)c2nc(S(C)(=O)=O)ncc2Cl)c1	20µM*	8.91µM*	-2.0%	-3.8%	?	5.8%
Cc1ccc(S(=O)(=O)NC(=NC(C)C)c2ccccc2)cc1	11.4%	29.2%	0.5%	-28.2%	3.3%	3.7%
CCCN(CCC)CC(O)CN(c1ccccc1)S(=O)(=O)c1ccc(C)cc1 (stereo not drawn)	5.5%	11.6%[57.1 µM]	21.6%	0.0%	11.0%	3.4%[57.1 µM]
CSc1cccc(NS(=O)(=O)c2cn(C)c(C)n2)c1	12.0%	14.9%[57.1 µM]	-2.6%	3.6%	.	-0.6%[57.1 µM]
CCc1c(C)c2ccc(O)c(CN3CCCC3)c2oc1=O	16.4%	22.4µM*	8.9%	?	13.2%	i
CC(=O)OCC(=O)[C@@]1(O)CCC2C3CCC4=CC(=O)CCC4(C)C3C(=O)CC21C (stereo partly drawn)	-9.1%	9.8%	-4.0%	-0.3%	11.0%	1.5%
C/C=C/c1ccc(OCCCNC(C)CC)c(OC)c1 (stereo not drawn)	-13.0%	-5.9%	15.4%	-1.0%	56.2µM*	-3.8%
C[C@H](CCC(=O)O)C1CC[C@H]2C3CC[C@@H]4C[C@H](O)CC[C@]4(C)C3C[C@H](O)[C@]12C (stereo partly drawn)	-11.1%	.	.	11.7%	23.4%	.
O=C(O)/C=C/C(=O)NCc1csc2ccccc12	-11.3%	14.5%	-1.7%	-0.6%	-0.9%	2.3%
